According to PubChem BioAssay AID1236 (Emory University Molecular Libraries Screening Center, 2008):
Among all 220,000 compounds or so, about 800 (0.36%) were called active. Many of the other results were omitted from the sample, so actives are more common in it than they were. Values without a mark were called inactive.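 The calls were made as follows: active = inhibition above about 50% (limit read from the data); inactive = the rest.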

Test system: calpain II (m-calpain), Sus scrofa
Experiment: inhibitors of pig calpain II, primary screen, biochemical, fluorogenic peptide substrate, 1536-well (AID 1236)
Settings: purified calpain II, 30 min, at 16 µM, stronger effect = higher value

Row | SMILES | inhibition
1 | Cc1nc2ccccc2c(C)c1C(=O)c1ccc(F)cc1 | -9.43%
2 | O=C(CN(c1cccc(Cl)c1)S(=O)(=O)c1ccccc1)NN=C1CCCC1 | -9.25%
3 | CCOc1cc(/C=N/O)cc(Br)c1OC | 2.94%
4 | COc1ccc(C(=O)Nc2cccnc2)cc1C(=O)Nc1cccnc1 | 17.3%
5 | COc1cc(NC(=O)c2ccccc2NS(=O)(=O)c2ccc(Cl)s2)cc(OC)c1 | -32.1%
6 | O=P(O)(CP(=O)(c1ccccc1)c1ccccc1)c1ccccc1O | -11.7%
7 | O=C(CN1C2=NCCN2c2ccccc21)c1cccs1 | -7.58%
8 | CC(=O)c1c(N)n(C)c(=O)n(C)c1=O | -24.4%
9 | O=C(Nc1ccc(S(=O)(=O)Nc2nccs2)cc1)c1cc(-c2ccncc2)nc2ccccc12 | -37.6%
10 | CSCCC(NS(=O)(=O)c1ccc2c(c1)oc(=O)n2C)C(=O)NC1CCCc2ccccc21 (stereo not given) | 30.2%
11 | COc1ccccc1N1CCN(C(=O)CSc2ncnc3c2cnn3-c2ccc(C)c(C)c2)CC1 | -19.6%
12 | CC(C)Oc1ccc(CCc2n[nH]c(=S)n2Cc2ccccc2)cc1 | 53.5% (active)
13 | O=[N+]([O-])c1ccc(N2CCN(S(=O)(=O)c3ccc4ccccc4c3)CC2)cc1NCc1ccco1 | -59%
14 | COc1ccc(C(=O)O/N=C(\N)Cc2ccc(Cl)cc2Cl)cc1OC | 11.8%
15 | CC(C)C[C@H](NC(=O)[C@@H]1O[C@H]1C(=O)O)C(=O)NCCCCN=C(N)N | 98.8% (active)
16 | O=C(NCCc1csc(-c2ccccc2)n1)c1ccccc1F | 18.7%
17 | CC(C)Oc1ccc(Cc2n[nH]c(=S)n2Cc2ccccc2)cc1Cl | 15.2%
18 | CCC/C=C(\CCC)C(NC(=O)Cc1ccccc1)c1ccc(C(=O)OC)cc1 (stereo not given) | 3.04%
19 | CCCCC(CC)CNC(=O)CCCCn1c(=O)[nH]c2ccsc2c1=O (stereo not given) | 13.6%
20 | CC(Sc1nnnn1C1CCCCC1)C(=O)O (stereo not given) | -11.2%
21 | CC(=O)c1ccc(NC(=O)C2CC(=O)Nc3nc4ccccc4n32)cc1 (stereo not given) | -19.9%
22 | CSCc1cc(N(C)C)nc(SCc2ccc(Cl)cc2Cl)n1 | 8.94%
23 | CCNC(=O)N1c2ccccc2Sc2ccccc21 | -4.08%
24 | CCOc1ccc(C(=O)Nc2nccs2)cc1[N+](=O)[O-] | 0.78%

Row | SMILES | inhibition
25 | CC(O)C(NS(=O)(=O)c1ccc(Cl)cc1)C(=O)OCc1cc([N+](=O)[O-])cc2c1OCOC2 (stereo not given) | -6.26%
26 | Cc1ccc(N2CCN(/N=C/c3cccs3)CC2)cc1 | -29.6%
27 | Oc1c(Br)cc(/C=N/NC(=S)NCC2CCCO2)cc1Br (stereo not given) | -20.7%
28 | CCc1ccc(Oc2nc([N+](=O)[O-])nn2C)cc1 | -6.47%
29 | CCC(C(=O)OCC(=O)Nc1ccc(C(=O)Nc2ccc(OC)cc2)cc1)c1ccccc1 (stereo not given) | 38%
30 | Cc1cc(C(=O)OCC(=O)c2c(N)n(C)c(=O)n(C)c2=O)c(C)o1 | 32.4%
31 | O=C(Oc1cccc(NC2=NS(=O)(=O)c3ccccc32)c1)c1ccncc1 | -20.9%
32 | C=CCn1c(CCc2ccc(OC(C)C)cc2)n[nH]c1=S | -15.1%
33 | CC(C)(C)c1cc(C(=O)NN)n(Cc2ccc(Cl)cc2Cl)n1 | 17.2%
34 | N#Cc1ccc(N2Cc3ccccc3/C2=N/C(=O)Nc2ccc(Cl)cc2)cc1 | -5.24%
35 | O=C(N/N=C\c1cccc(Br)c1)c1ccccc1-n1cccc1 | 68% (active)
36 | COc1ccc(C)cc1NC(=O)c1ccc(-c2ccc(C(C)=O)cc2)o1 | -135%
37 | CC(C)(C)c1ccc(CCC2OCC(CN3CCOCC3)O2)cc1 (stereo not given) | -40.5%
38 | Cc1cc(-c2ccc(/C=N/n3cnnc3)o2)c([N+](=O)[O-])cc1C | 34.4%
39 | O=[N+]([O-])c1ccc(N2CCSCC2)cc1O | 2.99%
40 | c1ccc(-c2cc(N3CCCCC3)c3ccccc3n2)cc1 | 50.5% (active)
41 | COc1cccc2cc(S(=O)(=O)c3ccc(C)cc3)/c(=N/NS(=O)(=O)c3ccc(C)cc3)oc12 | -24.9%
42 | FC(F)(F)c1nnc2ccc(N3CCN(c4ccccc4)CC3)nn12 | 8.02%
43 | Cc1ccsc1/C=C1\SC(N2CCOCC2)=NC1=O | 15.5%
44 | CC(C)N(Cc1ccccc1)C(=S)Nc1ccc(OC(F)F)cc1 | 18.2%
45 | Cc1cc([N+](=O)[O-])c(-c2ccc(/C=N/n3cnnc3)o2)cc1Cl | 58.9% (active)
46 | COc1cc(/C=N/O)cc(Br)c1OCc1cccc(Cl)c1 | 56.7% (active)
47 | COc1cc(-n2c(C)nc3cc(C(=O)NCc4ccco4)ccc32)cc(OC)c1OC | 8.54%
48 | C/C(=N\NC(=O)CNc1cccc2ccccc12)c1ccc(Br)s1 | 17.6%

Row | SMILES | inhibition
49 | NCCCCCC(=O)N/N=C/c1ccc2nccnc2c1 | -3.28%
50 | CC(C)CNC(=S)NC(=O)c1ccc(Cl)cc1 | 11.4%
51 | CCn1c(SCC(=O)N/N=C/c2ccccc2OCC(=O)O)nnc1-c1ccc(C(C)(C)C)cc1 | -10.5%
52 | CCn1c(/C=C/Nc2ccccc2)[n+](CC)c2ccc(C(=O)OCC(F)(F)F)cc21 | 52% (active)
53 | Cc1c(C(=O)c2cccc([N+](=O)[O-])c2)c2ccccn2c1CCC#N | 10.5%
54 | NCCCC[C@@H]1NC(=O)[C@H](CCC(=O)O)NC(=O)c2cc([N+](=O)[O-])cc(I)c2NCC[C@@H](C(N)=O)NC1=O | -13.1%
55 | COc1ccc(OC(C)C(=O)Nc2cccnc2)cc1 (stereo not given) | -45%
56 | CCOC(=O)CN/C=C(\C#N)c1ccc(F)cc1 | -15.5%
57 | C/C(=N/NC(=S)Nc1ccccc1)c1ccc2c(c1)OCO2 | -6.26%
58 | O=C(c1cccc(F)c1)N1CCN(c2ccc([N+](=O)[O-])c(N3CCCCC3)c2)CC1 | 5.06%
59 | COc1ccc(/C=N/NC(=O)c2ccc(Cl)cc2)cc1COC(C)=O | 38.9%
60 | Cc1ccc(Cl)cc1-c1ccc(/C=N/n2cnnc2)o1 | 4.96%
61 | O=C(COC(=O)c1ccc(Cl)nc1)NCc1cccs1 | 13.2%
62 | Nc1c(Cl)cc(S(N)(=O)=O)cc1S(N)(=O)=O | -2.3%
63 | Cc1csc(NC(=O)c2ccc(-c3ccc(Cl)cc3Cl)o2)n1 | -95.3%
64 | Oc1c(Cl)cc(Cl)c(Cl)c1Cc1c(O)c(Cl)cc(Cl)c1Cl | 109% (active)
65 | Cc1sc2nc(COC(=O)C(NC(=O)c3ccc(Cl)cc3Cl)C(C)C)[nH]c(=O)c2c1C (stereo not given) | -7.99%
66 | C=CCn1c(SCc2cccc(F)c2)nc2cc(C(=O)N3CCC(C(N)=O)CC3)ccc2c1=O | -22.9%
67 | CC1CC1C(=O)OCC(=O)c1c(N)n(C)c(=O)n(C)c1=O (stereo not given) | 3.06%
68 | NC(=O)CC[C@@H]1NC(=O)[C@H](CO)NC(=O)c2cc([N+](=O)[O-])cc(I)c2NCC[C@@H](C(N)=O)NC1=O | -33.7%
69 | COc1cc(N/C=C2\CC(=O)NC(C)=C2C#N)cc(OC)c1OC | -145%
70 | C/C(=N\NC(=S)NC(C)C)c1ccc(C(C)(C)C)cc1 | 6.32%
71 | NC(N)=N/N=C/c1ccc(OCc2ccc(Cl)cc2Cl)cc1 | 61.9% (active)
72 | O=C(NC(=S)Nc1cccc2c(O)cccc12)c1cccc(Br)c1 | -4.46%

Row | SMILES | inhibition
73 | CN(C)CCCSc1ccccc1NC(=O)/C=C/c1ccccc1 | -17.5%
74 | O=C(Nc1ccc2c(c1)CCC2)c1cccc(S(=O)(=O)Nc2ccccc2Cl)c1 | 55.1% (active)
75 | CC(C)(C)NC(=O)C(=O)NN=C1CCCCCCC1 | -5.09%
76 | O=C(c1cccc(S(=O)(=O)Nc2ccccc2Cl)c1)N1CCN(C(=O)c2ccco2)CC1 | 10.2%
77 | COc1ccc(CN2CCCCC2C)cc1OC (stereo not given) | -66%
78 | CN(C(=O)CCn1c(=S)oc2ccccc21)C1CCCCC1 | 6.83%
79 | COC/C=C/C1=CC2=CC(=O)C(C)(OC(=O)CCC(=O)OC)C(=O)C2=CO1 (stereo not given) | -93.8%
80 | C/C(=N\OCC(=O)O)c1ccc(Cl)cc1 | 25.9%
81 | Fc1c(F)c(C(F)(F)F)c(F)c(F)c1N1CCN(c2ccc3nnc(C(F)(F)F)n3n2)CC1 | 58.9% (active)
82 | CNC(=O)c1csc(Cc2c(Cl)sc3ccc(Cl)cc23)n1 | 0.86%
83 | Cc1ccc2[nH]cc(CCNC(=O)c3ccc([N+](=O)[O-])cc3)c2c1 | 9.36%
84 | O=C(COC(=O)CCCSc1nc2ccccc2[nH]1)Nc1ccc(Oc2ccccc2)cc1 | 51.3% (active)
85 | COc1ccc(S(=O)(=O)N(CC(=O)N/N=C/c2ccccc2C(=O)O)c2ccccc2OC)cc1 | -1.16%
86 | O=C(OCc1ccc(Br)cc1)c1cccc(-c2nnc(-c3ccccc3)o2)c1 | -6.16%
87 | COC(=O)c1ccccc1NC(=O)C1CC(=O)N(c2ccc(OC)cc2)C1 (stereo not given) | 4.97%
88 | CC(=O)c1ccc(NC(=O)N[C@@H](Cc2ccccc2)C(=O)O)cc1 | 5.25%
89 | Cn1c(N)c(C(=O)COC(=O)c2cnc(Cl)c(Cl)c2)c(=O)n(C)c1=O | 69% (active)
90 | O=C(Oc1cccnc1)c1cc2ccccc2oc1=O | -6.4%
91 | S=C(NCCc1ccccc1)Nc1ccccc1 | 16%
92 | Cc1cc(C(=O)CCl)c(C)n1CC1COc2ccccc2O1 (stereo not given) | -16.6%
93 | CCOc1cc(/C=C(/C#N)c2ccc(Cl)cc2)cc(Cl)c1OCC(=O)O | 50.5% (active)
94 | O=C(Nc1ccccc1C(F)(F)F)N1CCCC1c1cccnc1 (stereo not given) | 3.9%
95 | O=C(O)CCn1cc(/C=C/C(=O)c2ccc(Cl)cc2)c(-c2cccc(Br)c2)n1 | 31.9%
